Test [1] can be described thus: qHTS RealTime-Glo MT Cell Viability Assay in HEK293 cells - 0 hour (AID 1224880). Also: top concentration of the series differs between compounds; nearly all actives have a fitted effect of over 45% in size. An outline of the steps: (§1)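 Tox21 screen in HEK293 using RealTime-Glo MT chemistry, with cells and reagent co-dispensed. Luminescence proportional to viable cell number was captured at intervals during 40 h compound exposure at 37 C.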
Test [2] in a line: A CellTox Green Cytotoxicity Assay to monitor cytotoxicity in HepG2 cells - 0 hour (AID 1224882). Also: nearly all actives have a fitted effect of over 35% in size. In outline:
(§2)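 Nonlytic assay: viable cells exclude the dye, so fluorescence scales with cell death. HepG2 at 600 cells/well, compounds added after 5 h, signal read across 40 h.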

The nature of test [3]: A CellTox Green Cytotoxicity Assay to monitor cytotoxicity in HEK293 cells - 8 hour (AID 1224884). Also: nearly all actives have a fitted effect of over 35% in size. In outline:
(§3)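 Seeding of HEK293 cells together with cytotoxicity dye preceded a 5 h incubation at 37 C/5% CO2. Test compounds in DMSO were then added and fluorescence monitored across 40 h.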

A short description of test [4]: qHTS RealTime-Glo MT Cell Viability Assay in HepG2 cells - 16 hour (AID 1224885). Also: nearly all actives have a fitted effect of over 50% in size. In outline:
(§4)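 HepG2 cells (600/well) were dispensed with RealTime-Glo reagents, incubated 5 h at 37 °C, then treated with compounds in DMSO for up to 40 h. Nonlytic NanoLuc luminescence reflecting viable cells was read at each stated time point.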
(qHTS replaces the single test concentration by a dilution series.)

Test [5] in a line: qHTS RealTime-Glo MT Cell Viability Assay in HEK293 cells - 8 hour (AID 1224887). Also: nearly all actives have a fitted effect of over 50% in size. Also: potency is read from the fitted curve at half-maximal effect. In outline: as §1
A short description of test [6]: qHTS RealTime-Glo MT Cell Viability Assay in HepG2 cells - 0 hour (AID 1224889). Also: nearly all actives have a fitted effect of over 50% in size. In outline:
as §4

Test [7] can be described thus: qHTS assay to identify small molecule antagonists of the estrogen receptor alpha (ER-alpha) signaling pathway using the BG1 cell line in the presence of 0.1 nM 17-beta-estradiol - cell viability counter screen (AID 1259241). Also: nearly all actives have a fitted effect of over 40% in size. An outline of the steps: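 Estradiol-stimulated (0.1 nM) VM7Luc4E2 cells exposed to compounds 22 hr; viability measured by fluorescence of cleaved CellTiter-Fluor substrate after 30 min.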

Test [8] is described as follows: qHTS assay to identify small molecule antagonists of the androgen receptor (AR) signaling pathway using the MDA cell line in the presence of 0.5 nM R1881 - cell viability counter screen (AID 1259242). Also: nearly all actives have a fitted effect of over 45% in size. An outline of the steps:
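R1881 at 0.5 nM final stimulated MDA-kb2 cells during 16 hr compound treatment at 37C. Cytotoxicity read: CellTiter-Fluor fluorescence after 30 min.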

Test [9] concerns the target Estrogen receptor (Homo sapiens) (UniProt P03372). In words: qHTS assay to identify small molecule antagonists of the estrogen receptor alpha (ER-alpha) signaling pathway using the BG1 cell line in the presence of 0.1 nM 17-beta-estradiol (AID 1259244). Also: nearly all actives have a fitted effect of over 50% in size. In outline: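 VM7Luc4E2; 4xERE-luciferase; 0.1 nM E2 final; 22 h co-incubation, 37C; ONE-Glo luminescence after 30 min at room temperature.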

Test [10] can be described thus: qHTS assay to identify small molecule HDAC inhibitors (AID 1259364). Also: potency is read from the fitted curve at half-maximal effect.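 Also: wild-type HCT-116 cells with endogenous class I/II HDAC activity; nearly all actives have a fitted effect of over 45% in size.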 An outline of the steps: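 Relative class I and II HDAC activity is taken from the luminogenic signal in HCT-116 cells, with compound exposure 2 hr and reagent development 30 min at room temperature.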
A short description of test [11]: qHTS assay to identify small molecule HDAC inhibitors - cell viability counter screen (AID 1259365). In outline:
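After overnight seeding at 1,500 cells per well, wild-type HCT-116 cultures took up compounds in DMSO for 2hr at 37 C. Viable cell content came from luminescence with CellTiter-Glo.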

Test [12] is described as follows: qHTS assay to identify small molecule agonists of the sonic hedgehog signaling (Shh) pathway - cell viability counter screen (AID 1259366). Also: nearly all actives have a fitted effect of over 50% in size. In outline: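 Same-well cytotoxicity read. Gli1-Luc reporter 3T3 cells; compounds 24hr, 37C/5% CO2; CellTiter-Fluor fluorescence.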
The nature of test [13]: qHTS assay to identify small molecule antagonists of the sonic hedgehog signaling (Shh) pathway - cell viability counter screen (AID 1259367). Also: nearly all actives have a fitted effect of over 55% in size. In outline: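 NIH/3T3-derived Gli1-Luc reporter cells (2,000 per well) rested 4 hr at 37 C, then received DMSO compounds plus conditioned medium. After 23 hr of treatment, CellTiter-Fluor was added for 1 hr at 37C and fluorescence read.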

The nature of test [14]: A CellTox Green Cytotoxicity Assay to monitor cytotoxicity in HEK293 cells - 32 hour (AID 1224881). Also: nearly all actives have a fitted effect of over 40% in size. An outline of the steps:
as §3

Test [15] is described as follows: A CellTox Green Cytotoxicity Assay to monitor cytotoxicity in HEK293 cells - 16 hour (AID 1224888). Also: nearly all actives have a fitted effect of over 35% in size. In outline:
as §3

A short description of test [16]: A CellTox Green Cytotoxicity Assay to monitor cytotoxicity in HepG2 cells - 8 hour (AID 1224890). Also: nearly all actives have a fitted effect of over 45% in size. An outline of the steps:
as §2

Test [17] addresses Androgen receptor (Homo sapiens) (UniProt P10275). As to the kind of experiment: qHTS assay to identify small molecule antagonists of the androgen receptor (AR) signaling pathway using the MDA cell line in the presence of 0.5 nM R1881 (AID 1259243). Also: nearly all actives have a fitted effect of over 50% in size. In outline:
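We exposed MDA-kb2 cells to compounds under 0.5 nM R1881 stimulation for 16 hr at 37C and quantified MMTV-driven luciferase by luminescence.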

Test [18] can be described thus: A CellTox Green Cytotoxicity Assay to monitor cytotoxicity in HepG2 cells - 32 hour (AID 1224883). Also: nearly all actives have a fitted effect of over 50% in size. An outline of the steps: as §2
Test [19] in a line: qHTS RealTime-Glo MT Cell Viability Assay in HEK293 cells - 24 hour (AID 1224886). Also: nearly all actives have a fitted effect of over 50% in size. Also: potency is read from the fitted curve at half-maximal effect. In outline: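 HEK293 cells seeded with NanoLuc/prosubstrate reagent, rested 5 h at 37 C, then dosed and kept at 37 C up to 40 h. Nonlytic real-time luminescence from viable cells read at 0, 8, 16, 24, 32 and 40 h.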
Test [20] can be described thus: qHTS assay to identify small molecule phospholipidosis (PLD) inducers (AID 1259344; active = well fitted curve in the direction sought with a large enough effect; an effect the other way counts as inactive or inconclusive). In outline: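 HepG2 cells on collagen I, attached 4 h at 37 C, were co-treated with compound and LipidTOX Red dye for 24 h at 37 C, then fixed with paraformaldehyde plus Hoechst 33342 and imaged by high-content microscopy for phospholipid accumulation.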

Inconclusive results are not listed. Calls of active or inactive are those of the source. Unless noted, calls follow the shape of the dose curve; as a rule, active = well fitted curve in the direction sought with a large enough effect in the repeat runs; inconclusive = weak or mixed curves; inactive = no such curve, though single readings can be large; an effect the other way counts as inactive or inconclusive.

Sequence of Estrogen receptor (Homo sapiens) (P03372 whole entry, looked up): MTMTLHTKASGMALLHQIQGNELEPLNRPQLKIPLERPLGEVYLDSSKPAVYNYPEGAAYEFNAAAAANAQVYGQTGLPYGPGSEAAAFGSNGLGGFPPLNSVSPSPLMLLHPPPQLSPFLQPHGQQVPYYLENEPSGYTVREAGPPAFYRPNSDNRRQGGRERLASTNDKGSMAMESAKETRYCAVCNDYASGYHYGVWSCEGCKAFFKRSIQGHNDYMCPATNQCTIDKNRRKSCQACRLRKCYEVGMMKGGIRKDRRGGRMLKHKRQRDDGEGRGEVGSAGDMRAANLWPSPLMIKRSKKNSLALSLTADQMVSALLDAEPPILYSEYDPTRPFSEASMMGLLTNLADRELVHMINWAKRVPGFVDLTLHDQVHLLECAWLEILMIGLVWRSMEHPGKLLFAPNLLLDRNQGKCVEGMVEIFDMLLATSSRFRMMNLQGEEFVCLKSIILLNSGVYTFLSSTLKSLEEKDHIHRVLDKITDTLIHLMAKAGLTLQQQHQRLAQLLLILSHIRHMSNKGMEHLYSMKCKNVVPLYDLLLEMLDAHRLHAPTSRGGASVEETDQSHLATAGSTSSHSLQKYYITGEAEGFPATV
Sequence of Androgen receptor (Homo sapiens) (P10275 whole entry, looked up): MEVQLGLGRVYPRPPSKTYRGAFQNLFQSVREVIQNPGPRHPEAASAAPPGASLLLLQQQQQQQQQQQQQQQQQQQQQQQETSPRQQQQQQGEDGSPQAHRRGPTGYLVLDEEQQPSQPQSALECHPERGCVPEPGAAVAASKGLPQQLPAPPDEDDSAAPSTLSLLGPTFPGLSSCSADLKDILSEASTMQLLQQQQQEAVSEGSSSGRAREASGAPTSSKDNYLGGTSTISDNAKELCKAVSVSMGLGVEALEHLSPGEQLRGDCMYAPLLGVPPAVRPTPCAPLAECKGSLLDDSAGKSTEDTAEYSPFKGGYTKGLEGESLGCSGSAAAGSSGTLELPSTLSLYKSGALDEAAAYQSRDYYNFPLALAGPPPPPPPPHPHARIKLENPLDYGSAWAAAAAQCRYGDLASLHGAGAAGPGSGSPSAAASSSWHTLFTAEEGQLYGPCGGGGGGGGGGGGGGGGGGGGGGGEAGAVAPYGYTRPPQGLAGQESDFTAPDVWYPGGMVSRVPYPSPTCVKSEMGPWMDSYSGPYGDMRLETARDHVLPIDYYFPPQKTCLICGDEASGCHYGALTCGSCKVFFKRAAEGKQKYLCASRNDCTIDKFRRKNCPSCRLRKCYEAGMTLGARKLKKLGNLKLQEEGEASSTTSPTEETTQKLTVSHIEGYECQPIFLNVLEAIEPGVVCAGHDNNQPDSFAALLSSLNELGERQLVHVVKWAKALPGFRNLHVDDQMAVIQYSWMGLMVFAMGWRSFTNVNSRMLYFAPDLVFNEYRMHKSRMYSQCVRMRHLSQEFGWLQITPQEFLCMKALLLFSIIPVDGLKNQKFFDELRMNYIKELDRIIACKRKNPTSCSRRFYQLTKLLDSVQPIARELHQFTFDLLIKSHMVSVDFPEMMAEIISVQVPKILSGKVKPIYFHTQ

With `c1ccc(CCCc2ccncc2)cc1`, the Potency entry in test [1], in test [2], in test [3], in [4], in test [5] and in test [6] was “inactive” throughout. Also, the Potency entry in test [7], in test [8], in test [9], in test [11], in [12] and in test [13] was “inactive” in each case. Also, the Potency in test [10] is 27.3 µM (active).
Take `O=C(Oc1ccccc1)c1ccc2ccccc2c1O`: the Potency result in test [1], in test [14], in test [2], in test [3], in [4] and in test [15] was “inactive” each time. The Potency result in test [6], in [16], in [7], in test [8], in test [17] and in [9] was “inactive” throughout. The Potency entry in test [11] and in test [12] was “inactive” throughout. In addition, in test [10], the Potency was 9.69 µM (active).
In the case of `CC(C)C1CCC(C(=O)N[C@H](Cc2ccccc2)C(=O)O)CC1` (some centres not stated), the Potency result in test [14], in test [2], in test [18], in test [3], in [4] and in test [19] was “inactive” in each case. In addition, the Potency entry in [5], in test [15], in test [6], in test [16], in test [7] and in test [8] was “inactive” each time. Also, the Potency result in test [9], in test [10], in [11], in test [12] and in [13] was “inactive” each time.
With `COc1cc(C(C)=O)ccc1OCCCN1CCC(c2noc3cc(F)ccc23)CC1`, the Potency result in test [1], in [14], in test [2], in test [4], in test [15] and in test [6] was “inactive” each time. Also, the Potency entry in test [16], in test [7], in test [8], in test [9], in test [10] and in test [11] was “inactive” throughout. For the same compound, the Potency entry in test [12] and in [13] was “inactive” throughout. Further, the Potency in [19] and in test [5] was 9.52 µM (active) each time.
Take `O=C1[C@@H]2[C@H]3CC[C@H](C3)[C@@H]2C(=O)N1CCCCN1CCN(c2ncccn2)CC1`: the Potency result in test [1], in test [14], in test [2], in test [3], in [4] and in test [19] was “inactive” throughout. Besides, the Potency entry in [5], in [15], in test [6], in test [7], in test [8] and in test [10] was “inactive” throughout. In addition, the Potency entry in test [11], in test [12] and in test [13] was “inactive” in each case.
Turning to `C[C@@H]1[C@H](O)[C@@H](C)/C=C/C=C\C=C\C=C\C=C\C=C\C=C\[C@H](O[C@@H]2O[C@H](C)[C@@H](O)[C@H](N)[C@@H]2O)C[C@@H]2O[C@](O)(C[C@@H](O)C[C@@H](O)[C@H](O)CC[C@@H](O)C[C@@H](O)CC(=O)O[C@H]1C)C[C@H](O)[C@H]2C(=O)O` (stereo in doubt), the Potency entry in test [1], in test [2], in [3], in test [4], in test [19] and in test [5] was “inactive” throughout. Besides, the Potency result in test [15], in test [6], in [16], in test [7], in test [9] and in test [11] was “inactive” throughout.
On to `CCN(CC)CCOc1ccccc1C(=O)CCc1ccccc1`, for which the Potency result in [14], in test [2], in [18], in [3], in test [4] and in [15] was “inactive” in each case. The Potency result in test [6], in test [16], in [7], in test [8], in [9] and in test [20] was “inactive” throughout. In addition, the Potency entry in test [10], in test [12] and in test [13] was “inactive” each time. Further, the Potency in test [19] and in test [5] was 10.7 µM (active) in each case.
`C/C(C=O)=C\c1ccccc1`: the Potency result in test [1], in test [2], in test [18], in test [3], in [4] and in [19] was “inactive” throughout. The Potency result in test [5], in [15], in test [6], in test [16], in test [7] and in [8] was “inactive” throughout. The Potency entry in test [9], in [11], in test [12] and in test [13] was “inactive” in each case. In test [10], the Potency was 30 µM (active).

For the origin of these results see PubChem BioAssay (Tox21).
